The record followed here is PubChem BioAssay (Tox21).

Experiment [1] in a line: qHTS RealTime-Glo MT Cell Viability Assay in HEK293 cells - 16 hour (AID 1224872). Note: top concentration of the series differs between compounds; nearly all actives have a fitted effect of over 50% in size. The gist of the method:
(§1)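 Quantitative high-throughput screen of the Tox21 10K library in HEK293: cells and RealTime-Glo reagents plated together, compound added at 5 h, luminescence monitored through 40 h at 37 C.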

Experiment [2] can be described thus: qHTS RealTime-Glo MT Cell Viability Assay in HepG2 cells - 8 hour (AID 1224873). Note: nearly all actives have a fitted effect of over 55% in size. The gist of the method: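 HepG2 cells (600/well) mixed with RealTime-Glo MT reagent, settled 5 h at 37 C/5% CO2 before compound addition. Nonlytic NanoLuc luminescence from viable-cell prosubstrate reduction read repeatedly during 40 h treatment at 37 C.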
Experiment [3] can be described thus: qHTS RealTime-Glo MT Cell Viability Assay in HEK293 cells - 40 hour (AID 1224874). Note: nearly all actives have a fitted effect of over 50% in size. Note: potency is the fitted concentration of half-maximal effect. The settings on record: RealTime-Glo luminescence; max response: stronger effect = lower value. The gist of the method: (§2)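 Luminescence readout at each listed time point; HEK293, 600 cells/well, RealTime-Glo MT reagent added with cells; compounds pinned (23 nL in DMSO) after 5 h at 37 C; continuous culture at 37 C.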

Experiment [4] is described as follows: A CellTox Green Cytotoxicity Assay to monitor cytotoxicity in HEK293 cells - 24 hour (AID 1224875). Note: series mostly up to about 77 µM; nearly all actives have a fitted effect of over 45% in size. The gist of the method:
(§3)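 Read-out: fluorescence of a cell-impermeant cyanine dye staining DNA of dead cells, proportional to cytotoxicity. HEK293, 600 cells/well with reagent, compound (23 nL DMSO) added after 5 h; reads at 0, 8, 16, 24, 32, 40 h.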

The nature of experiment [5]: A CellTox Green Cytotoxicity Assay to monitor cytotoxicity in HepG2 cells - 16 hour (AID 1224876). Note: nearly all actives have a fitted effect of over 45% in size. The gist of the method: (§4)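 HepG2, 600 cells/well premixed w/ CellTox Green; 5 h settle, 37 C/5% CO2; pintool cpd add (DMSO); 37 C, 40 h; fluorescence read at 0, 8, 16, 24, 32, 40 h.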
The nature of experiment [6]: A CellTox Green Cytotoxicity Assay to monitor cytotoxicity in HepG2 cells - 24 hour (AID 1224878). Note: nearly all actives have a fitted effect of over 45% in size. The gist of the method: as §4
A short description of experiment [7]: A CellTox Green Cytotoxicity Assay to monitor cytotoxicity in HepG2 cells - 40 hour (AID 1224879). Note: nearly all actives have a fitted effect of over 40% in size. The gist of the method: as §4
The nature of experiment [8]: A CellTox Green Cytotoxicity Assay to monitor cytotoxicity in HEK293 cells - 32 hour (AID 1224881). Note: nearly all actives have a fitted effect of over 40% in size. The gist of the method: as §3
Experiment [9] is described as follows: A CellTox Green Cytotoxicity Assay to monitor cytotoxicity in HepG2 cells - 0 hour (AID 1224882). Note: nearly all actives have a fitted effect of over 35% in size. The gist of the method: as §4
Experiment [10] in a line: A CellTox Green Cytotoxicity Assay to monitor cytotoxicity in HepG2 cells - 32 hour (AID 1224883). Note: nearly all actives have a fitted effect of over 50% in size. The gist of the method: as §4
Experiment [11] in a line: qHTS RealTime-Glo MT Cell Viability Assay in HepG2 cells - 16 hour (AID 1224885). Note: nearly all actives have a fitted effect of over 50% in size. The gist of the method: (§5)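 Compound treatment began 5 h after plating HepG2 cells (600/well) with NanoLuc luciferase and prosubstrate. Plates stayed at 37 C for 40 h; luminescence was captured at six time points, 0 h through 40 h.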
A general note: Quantitative high-throughput screening tests each substance at several concentrations.

The nature of experiment [12]: qHTS RealTime-Glo MT Cell Viability Assay in HEK293 cells - 24 hour (AID 1224886). The gist of the method:
as §1

A short description of experiment [13]: qHTS RealTime-Glo MT Cell Viability Assay in HEK293 cells - 8 hour (AID 1224887). Note: nearly all actives have a fitted effect of over 50% in size. Note: potency is the fitted concentration of half-maximal effect. The gist of the method:
as §2

The nature of experiment [14]: A CellTox Green Cytotoxicity Assay to monitor cytotoxicity in HEK293 cells - 16 hour (AID 1224888). Note: nearly all actives have a fitted effect of over 35% in size. The gist of the method: as §3
Experiment [15] can be described thus: qHTS RealTime-Glo MT Cell Viability Assay in HepG2 cells - 0 hour (AID 1224889). Note: nearly all actives have a fitted effect of over 50% in size. The gist of the method:
as §5

Experiment [16] can be described thus: A CellTox Green Cytotoxicity Assay to monitor cytotoxicity in HepG2 cells - 8 hour (AID 1224890). Note: nearly all actives have a fitted effect of over 45% in size. The gist of the method:
as §4

Experiment [17] can be described thus: qHTS assay to identify small molecule antagonists of the estrogen receptor alpha (ER-alpha) signaling pathway using the BG1 cell line in the presence of 0.1 nM 17-beta-estradiol - cell viability counter screen (AID 1259241). Note: nearly all actives have a fitted effect of over 40% in size. The gist of the method:
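Cytotoxicity counter-screen: live-cell protease activity measured by fluorescence (30 min reagent step) in the same wells. Cells were VM7Luc4E2 with endogenous ER-alpha and ERE-driven luciferase, treated 22 hr at 37C alongside 0.1 nM 17beta-estradiol final.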

Experiment [18] in a line: qHTS RealTime-Glo MT Cell Viability Assay in HepG2 cells - 32 hour (AID 1224877). Note: nearly all actives have a fitted effect of over 55% in size. The gist of the method:
as §5

Experiment [19] is described as follows: qHTS RealTime-Glo MT Cell Viability Assay in HEK293 cells - 0 hour (AID 1224880). The gist of the method: as §2
Experiment [20] is described as follows: A CellTox Green Cytotoxicity Assay to monitor cytotoxicity in HEK293 cells - 8 hour (AID 1224884). Note: nearly all actives have a fitted effect of over 35% in size. The gist of the method:
as §3

A number with no mark means an inactive call. Records with an inconclusive call do not appear. The source made the active and inactive calls. Calls come from the whole dose curve; as a rule, active = well fitted curve in the direction sought with a large enough effect in the repeat runs; inconclusive = weak or mixed curves; inactive = no such curve, though single readings can be large; an effect the other way counts as inactive or inconclusive.
% is set by controls: 0 for no effect and ±100 for the full control effect.

As for `[K+]`, the Potency result in experiment [1], in [7], in experiment [9], in experiment [10], in experiment [12] and in experiment [13] was “inactive” throughout. In addition, the Potency entry in experiment [15] was “inactive”. Besides, the outcome in experiment [2], in experiment [4], in experiment [5], in experiment [6], in [8] and in [11] was inactive. Moreover, the call in experiment [14], in experiment [16] and in experiment [17] was inactive. Further, the max response in experiment [3] is 21.2%.
Turning to `CC(=O)c1ccc2ccccc2c1`, the Potency result in experiment [1], in [18], in [19], in experiment [9], in experiment [12] and in experiment [13] was “inactive” in each case. For the same compound, in experiment [15], the Potency result is “inactive”. For the same compound, the call in experiment [2], in experiment [4], in experiment [20], in [11], in [14] and in [17] was inactive. The max response in [3] was 8.54%.
As for `O=C1c2ccccc2C(=O)c2cc(O)ccc21`, the call in [2], in experiment [4], in [5], in [6], in [8] and in experiment [20] was inactive. The compound was classed as inactive in experiment [11], in [14], in experiment [16] and in [17]. In addition, the Potency result in experiment [18], in experiment [7], in [19], in [9], in experiment [10] and in experiment [15] was “inactive” in each case. Besides, the Potency in experiment [13] was 55 µM (active).
Consider `O=C(CO)[C@@H](O)[C@H](O)[C@@H](O)CO`, for which the Potency result in [1], in experiment [18], in experiment [19], in [13] and in experiment [15] was “inactive” in each case. Besides, the call in [2], in experiment [4], in [20], in [11] and in experiment [14] was inactive. In experiment [3], the max response is 5.66%.
Turning to `O=S(=O)(O)c1cccc2c(S(=O)(=O)O)cccc12`, the call in experiment [2], in [5], in experiment [6], in experiment [20], in experiment [11] and in experiment [16] was inactive. In addition, in experiment [17], the outcome was inactive. Besides, the Potency entry in experiment [7], in experiment [19], in experiment [9], in experiment [10], in experiment [13] and in [15] was “inactive” in each case.
For `Cc1cccc(C)c1NC(=O)CC12CCCN1CCC2`, the Potency result in experiment [1], in experiment [19], in [12], in experiment [13] and in experiment [15] was “inactive” throughout. Moreover, the call in experiment [2], in experiment [4], in experiment [8], in experiment [20], in experiment [11] and in experiment [14] was inactive. Besides, the result in [16] and in experiment [17] was inactive. The max response in experiment [3] was 5.91%.
With `CCOC(=O)c1cnc2c(cnn2CC)c1NN=C(C)C`, the Potency result in experiment [1], in experiment [18], in experiment [7], in experiment [19], in experiment [9] and in experiment [12] was “inactive” in each case. Also, the Potency result in experiment [13] and in [15] was “inactive” throughout. The compound was classed as inactive in [2], in experiment [5], in [6], in experiment [8], in [20] and in experiment [11]. Further, the compound was classed as inactive in experiment [14], in experiment [16] and in experiment [17]. For the same compound, the max response in [3] was -11.3%.
As to `C=CCOCC(O)CO` (configuration not stated), the Potency entry in [1], in experiment [18], in experiment [19], in [13] and in experiment [15] was “inactive” each time. The compound was called inactive in experiment [2], in [20], in experiment [11] and in experiment [17]. Besides, the max response in [3] is 16.5%.
As for `O=C(O)c1cn(C2CC2)c2cc(N3CCNCC3)c(F)cc2c1=O`, the Potency entry in [1], in [18], in experiment [7], in experiment [19], in experiment [9] and in experiment [10] was “inactive” in each case. Moreover, the Potency result in experiment [12], in experiment [13] and in experiment [15] was “inactive” each time. In addition, the outcome in experiment [2], in experiment [4], in [5], in experiment [6], in experiment [11] and in experiment [14] was inactive. The call in experiment [16] and in [17] was inactive.
With `Nc1ccn([C@@H]2O[C@H](CO)[C@@H](O)C2(F)F)c(=O)n1`, the result in [2], in experiment [4], in experiment [5], in [6], in experiment [8] and in experiment [20] was inactive. Besides, the result in [11], in [14], in experiment [16] and in experiment [17] was inactive. Also, the Potency in [3] is 0.756 µM (active). Also, the Potency result in experiment [18], in experiment [7], in experiment [9], in experiment [10] and in [15] was “inactive” each time.
In the case of `CNCCO`, the Potency result in experiment [1], in [18], in [7], in experiment [19], in experiment [9] and in experiment [10] was “inactive” in each case. For the same compound, the Potency entry in [12], in experiment [13] and in experiment [15] was “inactive” throughout. Moreover, the compound was classed as inactive in [2], in [4], in [5], in experiment [6], in [8] and in experiment [20]. Moreover, the result in experiment [11], in experiment [14], in experiment [16] and in [17] was inactive.
Turning to `C[N+](C)(CCOc1ccccc1)Cc1cccs1`, the Potency entry in experiment [1], in experiment [19], in experiment [9], in experiment [12] and in experiment [13] was “inactive” each time. Also, the call in [2], in experiment [4], in experiment [8], in experiment [11], in experiment [14] and in experiment [16] was inactive. Also, the outcome in experiment [17] was inactive. Also, the max response in experiment [3] was 6.59%.
Take `O=C(O)CCCC[P+](c1ccccc1)(c1ccccc1)c1ccccc1`: the Potency entry in [1], in [18], in experiment [9], in [12], in experiment [13] and in [15] was “inactive” throughout. For the same compound, the compound was classed as inactive in [2], in experiment [4], in experiment [8], in experiment [11], in experiment [14] and in experiment [16]. Also, the max response in [3] was -10.4%.
As to `O=C(c1ccccc1O)c1ccccc1O`, the compound was classed as inactive in experiment [2], in experiment [4], in experiment [5], in experiment [6], in experiment [20] and in experiment [11]. Also, the result in experiment [14], in experiment [16] and in experiment [17] was inactive. The Potency result in experiment [18], in [7], in experiment [19], in experiment [9], in experiment [10] and in experiment [13] was “inactive” in each case.
